Results taken from PubChem BioAssay AID1347145 (National Center for Advancing Translational Sciences (NCATS), 2019).
Records with an inconclusive call do not appear. Calls of active or inactive are those of the source. Calls come from the whole dose curve; as a rule, active = well fitted inhibition curve with a large enough effect; inconclusive = small, poorly fitted or top-dose-only effect; inactive = no such curve, though single readings can be large or run the other way.

molecular target: N-terminal Xaa-Pro-Lys N-methyltransferase 1 (Homo sapiens) (UniProt Q9BV86); assay: qHTS Assay for Inhibitors of N-terminal methyltransferase 1 (NTMT1): MTaseGlo Assay Confirmatory Screen, Round 1; details: Recombinant NTMT1, MTase-Glo SAH luminescence; series mostly up to 57.1 µM
Sequence (Q9BV86 whole entry, looked up): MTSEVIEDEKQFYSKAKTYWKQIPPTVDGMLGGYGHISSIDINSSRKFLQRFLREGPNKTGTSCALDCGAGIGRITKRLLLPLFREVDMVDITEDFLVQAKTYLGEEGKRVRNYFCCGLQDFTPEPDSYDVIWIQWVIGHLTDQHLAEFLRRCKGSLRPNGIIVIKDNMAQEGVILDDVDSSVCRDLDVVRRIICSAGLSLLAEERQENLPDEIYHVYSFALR
How it was run: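 Luminescence from MTase-Glo conversion of SAH to ATP measured activity after a 30 min RT reaction with 1 µM SPKRIA substrate, 100 µM SAM and 125 nM enzyme. Normalization used no-enzyme and DMSO controls, followed by Hill fitting.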

Potency, inactive:
Nc1ncnc2c1nc(Br)n2C1CC(O)C(CO)O1 (centres undefined), CSc1nc(N)c2ncn([C@@H]3O[C@H](COP(=O)(O)OP(=O)(O)OP(=O)(O)O)[C@@H](O)[C@H]3O)c2n1, Nc1ncnc2c1ncn2[C@H]1O[C@H](CO)[C@@H](O)[C@@H]1O, Nc1ncnc2c1ncn2[C@@H]1O[C@H](COP(=O)(O)O)[C@@H](O)[C@H]1O, COc1cc2c(NC3CCN(C4CCCCC4)CC3)nc(N3CCCCCC3)nc2cc1OCCCN1CCCCC1, COc1cc2nc(N3CCN(C)CC3)nc(N3CCN(C(C)=O)CC3)c2cc1OC, COc1cc2nc(N3CCN(C)CC3)nc(NCCC3CC3)c2cc1OC, COC1C(CO)OC(n2cnc3c(=O)[nH]cnc32)C1O (centres undefined), Nc1nc(F)nc2c1ncn2[C@@H]1O[C@H](CO)[C@@H](O)[C@@H]1O, Nc1nc(Cl)nc2c1ncn2[C@@H]1O[C@H](COP(=O)(O)OP(=O)(O)OP(=O)(O)O)[C@@H](O)[C@H]1O, Nc1ncnc2c1ncn2[C@@H]1O[C@H](COP(=O)(O)OP(=O)(O)CP(=O)(O)O)[C@@H](O)[C@H]1O, CSc1nc(N)c2ncn([C@@H]3O[C@H](COP(=O)(O)OP(=O)(O)O)C(O)[C@H]3O)c2n1 (some centres undefined), COc1cc2nc(N3CCCCC3)nc(NC3CCN(C)CC3)c2cc1OC, COc1cc2nc(N3CCCN(C)CC3)nc(NC3CCN(C)CC3)c2cc1OC, COc1cc2nc(N3CCOCC3)nc(NC3CCN(Cc4ccccc4)CC3)c2cc1OC, Nc1ncnc2c1ncn2[C@H]1O[C@@H](CSCC[C@@H](N)C(=O)O)[C@H](O)[C@@H]1O, Nc1ncnc2c1ncn2[C@@H]1O[C@H](COP(=O)(O)OP(=O)(O)OP(=O)(O)OP(=O)(O)OC[C@@H]2O[C@H](n3cnc4c(N)ncnc43)[C@@H](O)C2O)C(O)[C@H]1O (some centres undefined), CCCc1cc(C)[nH]c(=O)c1CNC(=O)c1cc(-c2ccc(N3CCN(C(C)C)CC3)nc2)cc2c1cnn2C(C)C, COc1cc2nc(NCCN(C)C)nc(NC3CC3)c2cc1OC, OCCNc1ncnc2c1ncn2[C@@H]1O[C@@H](CO)[C@H](O)[C@@H]1O, COC(=O)c1ccc2c(c1)nc(NC(=O)c1ccccc1)n2CCCc1ccccc1, Nc1ncnc2c1nc(N1CCCCC1)n2[C@@H]1O[C@@H]2COP(=O)(O)O[C@H]2[C@H]1O, COc1cc2nc(N3CCCN(C)CC3)nc(NC3CC3)c2cc1OC, Nc1ncnc2c1ncn2[C@@H]1O[C@H](COP(=O)(O)OP(=O)(O)OP(=O)(O)O)[C@@H](O)[C@H]1O
